Results published in PubChem BioAssay (NCATS).
Inconclusive results are not listed. Active and inactive are the calls of the source. Calls follow the shape of the dose curve; as a rule, active = well fitted curve in the direction sought with a large enough effect; inconclusive = small, poorly fitted or top-dose-only effect, or another doubt; inactive = no such curve, though single readings can be large; an effect the other way counts as inactive or inconclusive.

Tests used:
[1] = molecular target: Rap guanine nucleotide exchange factor 3 (Homo sapiens) (UniProt O95398); test: Confirmatory qHTS for antagonist of cAMP-regulated guanine nucleotide exchange factor 3 (EPAC1) (AID 1645880); also: nearly all actives have a fitted effect of over 55% in size; also: potency is read from the fitted curve at half-maximal effect
How it was run: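 Nucleotide exchange uses 100 nM EPAC1, 250 nM RAP1B-BODIPY-GDP and 50 uM GDP, with compounds in a concentration-titration series. After 5 min at room temperature, fluorescence (480 nm ex/540 nm em) is read every 5 min for 30 min. Data are normalized to control ATA and DMSO.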

[2] = molecular target: Rap guanine nucleotide exchange factor 3 (Homo sapiens) (UniProt O95398); test: Confirmatory qHTS for agonist of cAMP-regulated guanine nucleotide exchange factor 3 (EPAC1) (AID 1645881);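 also: EPAC1 catalysed release of BODIPY-GDP from Rap1B seen as fluorescence loss; 100% = effect of cAMP agonist control; nearly all actives have a fitted effect of over 75% in size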
[3] = molecular target: Rap guanine nucleotide exchange factor 4 (Homo sapiens) (UniProt Q8WZA2); test: Confirmatory qHTS for agonist of cAMP-regulated guanine nucleotide exchange factor 4 (EPAC2) (AID 1645884);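 also: nucleotide exchange releases bodipy-GDP from Rap1 and this lowers its fluorescence; % is scaled to controls: 0 for no effect and ±100 for the full control effect; nearly all actives have a fitted effect of over 65% in size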
[4] = molecular target: Rap guanine nucleotide exchange factor 4 (Homo sapiens) (UniProt Q8WZA2); test: Confirmatory qHTS for antagonist of cAMP-regulated guanine nucleotide exchange factor 4 (EPAC2) (AID 1645885); also: nearly all actives have a fitted effect of over 25% in size; as to activity change, negative = inhibition: % is scaled to controls: 0 for no effect and ±100 for the full control effect
[5] = molecular target: Rap guanine nucleotide exchange factor 3 (Homo sapiens) (UniProt O95398); test: Counterscreen qHTS for antagonist of cAMP-regulated guanine nucleotide exchange factor 3 (EPAC1) (AID 1645888);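 also: fluorescence loss as bound BODIPY-GDP is released from Rap1B; % of control where 0% means no effect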
How it was run: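 Rap1B–BODIPY-GDP (250 nM) with 50 uM GDP; compounds pin-transferred to 9.74 nM–152 uM final (activator) or from 7.32 nM upwards (inhibitor). Fluorescence Ex/Em 480/540 nm read at 5 and 30 min, then after adding cAMP or buffer, at room temperature.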

Rap guanine nucleotide exchange factor 4 (Homo sapiens), sequence (Q8WZA2 whole entry, looked up): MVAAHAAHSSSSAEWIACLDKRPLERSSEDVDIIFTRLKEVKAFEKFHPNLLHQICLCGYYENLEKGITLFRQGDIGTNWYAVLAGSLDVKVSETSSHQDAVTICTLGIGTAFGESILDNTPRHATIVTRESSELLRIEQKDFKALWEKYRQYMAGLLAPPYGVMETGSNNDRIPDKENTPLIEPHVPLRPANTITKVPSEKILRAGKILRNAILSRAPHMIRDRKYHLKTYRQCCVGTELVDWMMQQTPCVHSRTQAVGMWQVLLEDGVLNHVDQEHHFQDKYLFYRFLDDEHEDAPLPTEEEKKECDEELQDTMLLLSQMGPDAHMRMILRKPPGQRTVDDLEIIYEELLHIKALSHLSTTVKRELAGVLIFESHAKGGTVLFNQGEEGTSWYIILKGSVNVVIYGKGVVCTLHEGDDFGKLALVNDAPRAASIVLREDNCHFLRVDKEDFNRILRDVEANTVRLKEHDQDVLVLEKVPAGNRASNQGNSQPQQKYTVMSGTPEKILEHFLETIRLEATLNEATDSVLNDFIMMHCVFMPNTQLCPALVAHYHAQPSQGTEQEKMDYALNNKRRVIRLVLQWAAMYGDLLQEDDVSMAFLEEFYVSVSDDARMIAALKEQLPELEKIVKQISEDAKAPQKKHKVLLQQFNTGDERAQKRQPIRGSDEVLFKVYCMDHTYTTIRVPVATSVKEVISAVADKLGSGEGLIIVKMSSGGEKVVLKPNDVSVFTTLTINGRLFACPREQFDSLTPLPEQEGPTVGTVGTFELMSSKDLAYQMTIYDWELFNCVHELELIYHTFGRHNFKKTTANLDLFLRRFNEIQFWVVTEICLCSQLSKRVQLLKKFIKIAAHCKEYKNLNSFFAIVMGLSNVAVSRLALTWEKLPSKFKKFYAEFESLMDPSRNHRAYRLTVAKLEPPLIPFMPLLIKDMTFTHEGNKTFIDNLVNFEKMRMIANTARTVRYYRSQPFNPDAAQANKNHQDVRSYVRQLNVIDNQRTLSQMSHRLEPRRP
Rap guanine nucleotide exchange factor 3 (Homo sapiens), sequence (O95398 whole entry, looked up): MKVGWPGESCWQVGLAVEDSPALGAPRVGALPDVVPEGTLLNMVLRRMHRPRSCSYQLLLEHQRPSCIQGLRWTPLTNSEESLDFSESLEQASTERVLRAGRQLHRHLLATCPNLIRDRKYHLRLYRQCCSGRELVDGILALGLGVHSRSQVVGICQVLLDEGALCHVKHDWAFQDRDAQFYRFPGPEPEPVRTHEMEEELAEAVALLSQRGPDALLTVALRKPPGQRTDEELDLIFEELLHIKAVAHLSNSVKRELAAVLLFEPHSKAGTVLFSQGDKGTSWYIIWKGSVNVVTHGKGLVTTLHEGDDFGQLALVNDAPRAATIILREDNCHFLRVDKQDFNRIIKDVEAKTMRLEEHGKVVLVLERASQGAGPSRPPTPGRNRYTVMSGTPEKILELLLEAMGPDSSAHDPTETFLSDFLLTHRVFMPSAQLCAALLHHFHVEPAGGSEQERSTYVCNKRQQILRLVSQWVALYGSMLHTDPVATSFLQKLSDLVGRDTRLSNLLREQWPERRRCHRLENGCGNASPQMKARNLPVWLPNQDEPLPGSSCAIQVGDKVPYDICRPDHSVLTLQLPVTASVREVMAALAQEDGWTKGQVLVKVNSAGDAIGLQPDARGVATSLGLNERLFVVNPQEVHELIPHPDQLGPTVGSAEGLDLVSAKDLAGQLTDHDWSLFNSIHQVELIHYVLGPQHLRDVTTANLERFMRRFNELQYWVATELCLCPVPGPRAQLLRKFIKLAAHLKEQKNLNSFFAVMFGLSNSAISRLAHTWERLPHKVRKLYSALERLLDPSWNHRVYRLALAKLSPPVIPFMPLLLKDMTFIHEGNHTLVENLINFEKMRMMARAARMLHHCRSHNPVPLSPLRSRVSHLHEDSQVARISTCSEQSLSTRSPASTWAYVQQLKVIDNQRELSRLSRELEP

COc1ccc2oc(C(=O)N(C)CCOc3ccc(Cl)cc3)c(C)c2c1
inactive: Potency [1] | Potency [2] | activation [3] 7.19% [at 17.1 µM, percent relative to cAMP agonist control] | Potency [4] | activity change, negative = inhibition [5] -14.2% [at 30.8 µM]

COc1ccc(S(=O)(=O)N2CCC[C@H]2C(=O)N2CCC[C@H]2C(=O)NCc2ccccc2)cc1C
inactive: Potency [1] | Potency [2] | activation [3] 4.41% [at 17.1 µM, percent relative to cAMP agonist control] | Potency [4] | activity change, negative = inhibition [5] -5.32% [at 30.8 µM]

COc1ccc(S(=O)(=O)N2CCOC23CCN(S(=O)(=O)c2ccc(F)cc2C)CC3)cc1
inactive: Potency [1] | Potency [2] | Potency [3] | Potency [4] | Potency [5]

Cc1occc1-c1nnc(SCC(=O)Nc2c(F)cccc2F)n1C
inactive: Potency [1] | Potency [2] | Potency [3] | Potency [4] | Potency [5]

CCOC(=O)Cc1nnc(NC(=O)CSc2nnc3c(n2)[nH]c2ccccc23)s1
inactive: Potency [2] | activation [3] 6.98% [at 17.1 µM, percent relative to cAMP agonist control] | Potency [4] | activity change, negative = inhibition [5] -37.4% [at 30.8 µM]
active: Potency [1] 44.7 µM

COc1ccc(OC)c(NC(=O)CN(C)CCOc2ccc(Br)cc2)c1
inactive: Potency [1] | Potency [2] | Potency [3] | Potency [4] | Potency [5]

Cc1cc(C)c2c(CN3CCCCC3)cc(=O)oc2c1
inactive: Potency [1] | Potency [2] | Potency [3] | Potency [4] | Potency [5]

Cc1ccc(NC(=O)c2ccc(Cl)c(S(=O)(=O)N3CCc4ccccc43)c2)nc1
inactive: Potency [1] | Potency [2] | Potency [3] | Potency [4] | Potency [5]

CCc1noc(C)c1C(=O)N1CCCSC1=Nc1ccccc1C(C)C
inactive: Potency [1] | Potency [2] | Potency [3] | Potency [4] | Potency [5]

CCc1nc2c(OCCOc3ccc(F)cc3)cccn2c1N(C)C(=O)c1ccc(OC)cc1
inactive: Potency [1] | Potency [2] | activation [3] 3.55% [at 17.1 µM, percent relative to cAMP agonist control] | Potency [4] | activity change, negative = inhibition [5] -15.6% [at 30.8 µM]

CC(=O)/C(=C/N(C)C)Sc1ccc(C)cc1
inactive: Potency [1] | Potency [2] | Potency [3] | Potency [4] | Potency [5]

CC(C)C[C@H](NC(=O)[C@H](Cc1ccccc1)n1c(=O)[nH]c2ccccc2c1=O)C(=O)N1CCC(C(=O)O)CC1
inactive: Potency [1] | Potency [2] | Potency [3] | Potency [4] | Potency [5]

COc1cc(/C=C2\SC(=S)N(NS(=O)(=O)c3ccc(C)cc3)C2=O)ccc1O
inactive: Potency [2] | activation [3] 2.55% [at 17.1 µM, percent relative to cAMP agonist control] | Potency [4] | activity change, negative = inhibition [5] -2.35% [at 30.8 µM]
active: Potency [1] 22.4 µM

CS(=O)(=O)c1cccc(C(=O)OCC(=O)c2ccc3c(c2)OCCO3)c1
inactive: Potency [1] | Potency [2] | activation [3] 8.5% [at 17.1 µM, percent relative to cAMP agonist control] | Potency [4] | activity change, negative = inhibition [5] -4.85% [at 30.8 µM]

Cc1cccnc1NC(=O)c1ccc(S(=O)(=O)N2CC(C)OC(C)C2)cc1 (stereo not given)
inactive: Potency [1] | Potency [2] | Potency [3] | Potency [4] | Potency [5]

CC(=O)NCCn1c(C)cc2ccccc21
inactive: Potency [1] | Potency [2] | activation [3] 5.87% [at 17.1 µM, percent relative to cAMP agonist control] | Potency [4] | activity change, negative = inhibition [5] -13.2% [at 30.8 µM]

Cc1cccc(N2CCN(c3ccc(C(=O)O)cc3NC(=O)c3ccccc3F)CC2C)c1 (stereo not given)
inactive: Potency [2] | Potency [3] | outcome [4] inactive [at 12.7 µM] | Potency [5]
active: Potency [1] 84.9 µM

CC1Oc2ccc(C#N)cc2N(Cc2ccccc2OC(F)(F)F)C1=O (stereo not given)
inactive: Potency [1] | Potency [2] | activation [3] 4.28% [at 17.1 µM, percent relative to cAMP agonist control] | Potency [4] | activity change, negative = inhibition [5] -10.7% [at 30.8 µM]

Cc1c(Cl)cccc1NC(=O)CN(CCc1ccccc1)S(=O)(=O)c1ccccc1
inactive: Potency [1] | Potency [2] | Potency [3] | Potency [4] | Potency [5]

Cc1c(C(=O)N2c3ccccc3CC2C)oc2ccccc12 (stereo not given)
inactive: Potency [1] | Potency [2] | Potency [3] | Potency [4] | Potency [5]

Cc1ccc(S(=O)(=O)Nc2cc(=O)[nH]c(SCC(=O)Nc3cccc(C)c3)n2)cc1
inactive: Potency [1] | Potency [2] | activation [3] 4.73% [at 17.1 µM, percent relative to cAMP agonist control] | Potency [4] | activity change, negative = inhibition [5] -4.46% [at 30.8 µM]

COCCCn1c(=N)c(C(=O)NCc2cccnc2)cc2c(=O)n3cc(C)ccc3nc21
inactive: Potency [1] | Potency [2] | Potency [3] | Potency [4] | Potency [5]

CCCCOc1ccccc1NC(=O)Cn1c(-c2cncs2)nc2ccccc21
inactive: Potency [1] | Potency [2] | Potency [3] | Potency [4] | Potency [5]

CCc1cc2c(-c3ccccc3)cc(=O)oc2cc1OCC(=O)NCC1CCC(C(=O)O)CC1 (stereo not given)
inactive: Potency [1] | Potency [2] | Potency [3] | Potency [4] | Potency [5]

COc1ccc(C(NC(C)=O)c2cc(Cl)c3cccnc3c2O)cc1 (stereo not given)
inactive: Potency [1] | Potency [2] | activation [3] 3.14% [at 17.1 µM, percent relative to cAMP agonist control] | Potency [4] | activity change, negative = inhibition [5] -6.93% [at 30.8 µM]

COc1ccccc1NC(=O)c1sc2nc(C)c(C(=O)Nc3ccc(C)cc3C)c(-c3ccco3)c2c1N
inactive: Potency [1] | Potency [2] | Potency [3] | outcome [4] inactive [at 12.7 µM] | Potency [5]

CS(=O)(=O)N1N=C(c2ccco2)CC1c1ccc(Cl)cc1Cl (stereo not given)
inactive: Potency [1] | Potency [2] | activation [3] 0.361% [at 17.1 µM, percent relative to cAMP agonist control] | Potency [4] | activity change, negative = inhibition [5] 3.91% [at 30.8 µM]

C=CCOc1ccc(C=NNc2ccc(S(=O)(=O)Nc3ccccc3C(=O)O)cc2[N+](=O)[O-])cc1OC
inactive: Potency [2] | Potency [3] | Potency [4] | Potency [5]
active: Potency [1] 7.57 µM

Cc1ccc(C)c(N(C)C(=O)c2cn(C)c(=O)c3ccccc23)c1
inactive: Potency [1] | Potency [2] | Potency [3] | Potency [4] | Potency [5]

CC(OC(=O)Cc1c[nH]c2ccccc12)C(=O)Nc1ccccc1F (stereo not given)
inactive: Potency [1] | Potency [2] | Potency [3] | Potency [4] | Potency [5]

O=C(Nc1cccs1)Nc1ccccc1Cl
inactive: Potency [1] | Potency [2] | activation [3] 6.52% [at 17.1 µM, percent relative to cAMP agonist control] | Potency [4] | activity change, negative = inhibition [5] 6.73% [at 30.8 µM]

CCN(CC(=O)Nc1ccc(NC(C)=O)cc1)CC(=O)Nc1ccc(F)c(Cl)c1
inactive: Potency [1] | Potency [2] | activation [3] 5.14% [at 17.1 µM, percent relative to cAMP agonist control] | Potency [4] | activity change, negative = inhibition [5] 3.51% [at 30.8 µM]

OC1CCN(c2c3c(nc4cc(-c5cccc(F)c5)nn24)CCCC3)CC1
inactive: Potency [1] | Potency [2] | Potency [3] | Potency [4] | Potency [5]

CCOC(=O)COc1ccc(Br)cc1/C=C\c1[nH]c(=O)[nH]c(=O)c1[N+](=O)[O-]
inactive: Potency [2] | activation [3] 4.81% [at 17.1 µM, percent relative to cAMP agonist control] | Potency [4] | activity change, negative = inhibition [5] -24.7% [at 30.8 µM]
active: Potency [1] 20 µM

CCOc1ncccc1C(=O)Nc1ccc(C)c(S(=O)(=O)N2CCCCCC2)c1
inactive: Potency [1] | Potency [2] | Potency [3] | Potency [4] | Potency [5]

O=C(c1ccccc1)N1CCN(CCc2ccccn2)CC1
inactive: Potency [1] | Potency [2] | Potency [3] | outcome [4] inactive [at 12.7 µM] | Potency [5]

CC1(C)Cc2c(C#N)c(N3CCN(C(=O)c4ccccc4Cl)CC3)nc(-c3ccco3)c2CS1
inactive: Potency [2] | Potency [3] | Potency [4] | Potency [5]
active: Potency [1] 26.9 µM

NC(=O)c1sc(=S)n2c1[nH]c(=O)c1sccc12
active: Potency [1] 16.9 µM
inactive: Potency [2] | Potency [3] | Potency [4] | Potency [5]

COC(=O)c1c(SC)nc2ccccc2c1OCc1ccc(Br)cc1
inactive: Potency [1] | Potency [2] | Potency [3] | Potency [4] | Potency [5]

Cc1ccc(-c2cn3c(n2)sc2cc(C(=O)NCCC4=CCCCC4)ccc23)c(C)c1
inactive: Potency [1] | Potency [2] | Potency [3] | Potency [4] | Potency [5]

O=C(OCc1ccc([N+](=O)[O-])cc1)c1cc(=O)c2ccccc2o1
inactive: Potency [1] | Potency [2] | Potency [3] | Potency [4] | Potency [5]

O=C1NN(c2ccccc2)C(=O)/C1=C\c1coc2ccc(O)cc2c1=O
inactive: Potency [2] | Potency [3] | Potency [4] | Potency [5]
active: Potency [1] 21.3 µM

Cc1ccc(C)c(S(=O)(=O)/N=C2\C=C(NS(=O)(=O)c3ccccc3)C(=O)c3ccccc32)c1
active: Potency [1] 22.4 µM
inactive: Potency [2] | activation [3] 3.6% [at 17.1 µM, percent relative to cAMP agonist control] | Potency [4] | activity change, negative = inhibition [5] -11.3% [at 30.8 µM]

CCCC(=O)Nc1nnc(SCc2cc(=O)c3ccc(C)cc3[nH]2)s1
inactive: Potency [1] | Potency [2] | Potency [3] | Potency [4] | Potency [5]

COC(=O)c1cc2sc(C)cc2n1Cc1ccccc1
inactive: Potency [1] | Potency [2] | Potency [3] | Potency [4] | Potency [5]

O=C(N/N=C\c1cc([N+](=O)[O-])ccc1N1CCCC1)c1ccccn1
inactive: Potency [1] | Potency [2] | activation [3] 3.56% [at 17.1 µM, percent relative to cAMP agonist control] | Potency [4] | activity change, negative = inhibition [5] -14.6% [at 30.8 µM]

Fc1cc(F)c(F)c(SCn2cc(Br)cn2)c1F
inactive: Potency [1] | Potency [2] | activation [3] 5.6% [at 17.1 µM, percent relative to cAMP agonist control] | Potency [4] | activity change, negative = inhibition [5] -7.43% [at 30.8 µM]
